Several values for one entry are separate records, joined by “and”; a condition that tells them apart may be missing. Equal entries are not always repeated. Compounds without any hit were thinned out: in the full panel of roughly 83,000, 20% have a hit.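 Treatment: one concentration, 48 hours, 96-well format. Scoring: percent growth, with anything below 10 considered active.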 Activity calls are given as the source filed them.

Consider twelve molecules from PubChem BioAssay (NCI).

Some test systems named below: NCI-H23 lung; NCI-H226 lung; NCI-H322M lung; HOP-62 NSCLC; NCI-H460 lung; HOP-92 NSCLC; NCI-H522 lung; A549/ATCC NSCLC; 786-0 renal; COLO 205 colon.
What all share (assay): NCI-60 one-dose screen, 48 h (100 = growth as untreated, 0 = no growth, -100 = all killed)
Holding throughout (conditions): 10 µM unless noted

Take `CCOC(=O)C1=C(C)NC(=O)NC1c1c(Cl)n(-c2ccccc2)c2ccccc12` (stereo not given): the growth with NCI-H23 lung is 74.7% (inactive); with NCI-H226 lung it was 86.5% (inactive); in the assay with NCI-H322M lung, 80.5% (inactive); with HOP-62 NSCLC, 86.7% (inactive); with NCI-H460 lung it was 96.1% (inactive); with HOP-92 NSCLC, 59.5% (inactive). Besides, the growth with NCI-H522 lung is 66% (inactive); in the assay with A549/ATCC NSCLC it was 88.2% (inactive); in the assay on 786-0 renal it was 83.1% (inactive); with COLO 205 colon it was 107% (inactive).
For `COc1ccc(Nc2ncnc3ccc(-c4cncc(NS(C)(=O)=O)c4)cc23)cc1Cl`, the growth with NCI-H23 lung was 35.4% (inactive); in the assay on NCI-H226 lung it was 56% (inactive); in the assay on NCI-H322M lung, 54.6% (inactive); in the assay with HOP-62 NSCLC it was 39.2% (inactive); in the assay on NCI-H460 lung it was 75.9% (inactive); with HOP-92 NSCLC, -7.88% (active). Further, the growth is 9.61% (active) in the assay with NCI-H522 lung, 64.5% (inactive) in the assay on A549/ATCC NSCLC, 58.3% (inactive) with 786-0 renal and 30.2% (inactive) in the assay with COLO 205 colon.
As to `COc1ccc(C(=O)N/N=C/c2ccc(O)cc2O)cc1Nc1ccnc(C(F)(F)F)c1`, the growth in the assay on NCI-H23 lung was 32.1% (inactive); in the assay on NCI-H226 lung, 45% (inactive); with NCI-H322M lung it was 30.9% (inactive); in the assay on HOP-62 NSCLC, 11.8% (inactive); in the assay on NCI-H460 lung, 24.7% (inactive); in the assay on HOP-92 NSCLC, 51.8% (inactive). Besides, the growth in the assay with NCI-H522 lung is 36.2% (inactive); with A549/ATCC NSCLC, 53.3% (inactive); in the assay with 786-0 renal it was 3.75% (active); in the assay with COLO 205 colon, 37.1% (inactive).
Consider `CCOC(=O)C(=CCC(C)C)C(=O)OCC`, for which the growth in the assay with NCI-H23 lung was 93.1% (inactive); in the assay on NCI-H226 lung, 93.4% (inactive); in the assay on NCI-H322M lung, 104% (inactive); in the assay on HOP-62 NSCLC, 89% (inactive); in the assay on NCI-H460 lung, 106% (inactive); with HOP-92 NSCLC, 89.3% (inactive). Moreover, the growth in the assay with NCI-H522 lung was 104% (inactive); in the assay on A549/ATCC NSCLC, 104% (inactive); with 786-0 renal it was 95.9% (inactive); in the assay on COLO 205 colon, 116% (inactive).
Take `COc1ccc(-c2nnc3n(C)c(=O)c4ccccc4n23)cc1O`: the growth was 41.4% (inactive) with NCI-H23 lung; 76.8% (inactive) in the assay with NCI-H226 lung; 44.6% (inactive) in the assay with NCI-H322M lung; 20.3% (inactive) in the assay on HOP-62 NSCLC; 12% (inactive) with NCI-H460 lung; 67.3% (inactive) in the assay with HOP-92 NSCLC. Further, the growth in the assay with NCI-H522 lung was 15.6% (inactive); in the assay with A549/ATCC NSCLC, 16.5% (inactive); in the assay on 786-0 renal, 30.8% (inactive); in the assay on COLO 205 colon it was 16.6% (inactive).
As to `CN(Cc1ccccc1)c1nc(Cl)c(C2CC(c3ccc(F)cc3)=NN2C=O)s1` (stereo not given), the growth with NCI-H23 lung was 84.2% (inactive); in the assay on NCI-H226 lung, 95.9% (inactive); in the assay with NCI-H322M lung, 93.1% (inactive); in the assay with HOP-62 NSCLC, 107% (inactive); in the assay with NCI-H460 lung, 96.9% (inactive); with HOP-92 NSCLC, 89.5% (inactive). For the same molecule, the growth with NCI-H522 lung is 83.3% (inactive); with A549/ATCC NSCLC, 94.6% (inactive); with 786-0 renal, 93.9% (inactive); in the assay on COLO 205 colon, 99.7% (inactive).
Take `COc1ccc(-c2cc(=O)c3c(O)cc(O)cc3o2)cc1`: the growth is 96.3% (inactive) and 100% (inactive) in the assay on NCI-H23 lung; 106% (inactive) in the assay with NCI-H226 lung; 109% (inactive) and 103% (inactive) in the assay with NCI-H322M lung; 113% (inactive) and 114% (inactive) in the assay with HOP-62 NSCLC; 104% (inactive) and 97.2% (inactive) in the assay on NCI-H460 lung; 95.4% (inactive) and 75% (inactive) in the assay on HOP-92 NSCLC. The growth was 83.2% (inactive) and 77.9% (inactive) in the assay on NCI-H522 lung; 97.1% (inactive) and 94.8% (inactive) in the assay on A549/ATCC NSCLC; 107% (inactive) with 786-0 renal; 101% (inactive) with COLO 205 colon.
Take `CCOC(=O)c1nc2c3ccccc3cnn2c1C(=O)c1ccc(OC)cc1`: the growth is 84.4% (inactive) in the assay on NCI-H23 lung; 81.9% (inactive) in the assay with NCI-H226 lung; 101% (inactive) with NCI-H322M lung; 77.4% (inactive) with HOP-62 NSCLC; 103% (inactive) in the assay on NCI-H460 lung; 86.5% (inactive) in the assay on HOP-92 NSCLC. For the same molecule, the growth is 95.2% (inactive) in the assay with NCI-H522 lung, 87.2% (inactive) with A549/ATCC NSCLC, 102% (inactive) in the assay with 786-0 renal and 97.5% (inactive) with COLO 205 colon.
For `COc1cc2ncnc(Nc3ccc(F)c(Cl)c3)c2cc1OCC(=O)N1CCCCC1`, the growth is 91% (inactive) in the assay on NCI-H23 lung; 86.8% (inactive) in the assay with NCI-H226 lung; 29% (inactive) in the assay on NCI-H322M lung; 103% (inactive) in the assay on HOP-62 NSCLC; 95.5% (inactive) in the assay with NCI-H460 lung; 81.6% (inactive) in the assay with HOP-92 NSCLC. For the same molecule, the growth with NCI-H522 lung was 33.1% (inactive); with A549/ATCC NSCLC, 67.8% (inactive); in the assay with 786-0 renal, 78.2% (inactive); in the assay with COLO 205 colon, 96% (inactive).
Consider `O=C(/C=C/c1ccccc1)c1cccs1`, for which the growth was 94.1% (inactive) and 105% (inactive) in the assay on NCI-H23 lung; 103% (inactive) in the assay with NCI-H226 lung; 106% (inactive) with NCI-H322M lung; 98.7% (inactive) and 114% (inactive) with HOP-62 NSCLC; 93.3% (inactive) and 109% (inactive) with NCI-H460 lung; 79.3% (inactive) in the assay on HOP-92 NSCLC. Besides, the growth is 73.6% (inactive) and 94.2% (inactive) in the assay on NCI-H522 lung; 93.9% (inactive) and 94.3% (inactive) with A549/ATCC NSCLC; 89.5% (inactive) and 94.2% (inactive) in the assay on 786-0 renal; 112% (inactive) and 120% (inactive) with COLO 205 colon.
With `NC(N)=NC(N)=NCCCc1ccco1`, the growth in the assay on NCI-H23 lung was 105% (inactive); in the assay with NCI-H226 lung, 111% (inactive); with NCI-H322M lung it was 105% (inactive); in the assay with HOP-62 NSCLC, 101% (inactive); in the assay on NCI-H460 lung it was 108% (inactive); in the assay with HOP-92 NSCLC, 95.4% (inactive). In addition, the growth was 93.6% (inactive) with NCI-H522 lung, 102% (inactive) in the assay on A549/ATCC NSCLC, 112% (inactive) in the assay on 786-0 renal and 111% (inactive) in the assay on COLO 205 colon.
Turning to `COc1ccc(/C(C)=C(\c2ccc(OCCN3CCCCCC3)cc2)c2ccc(OC(=O)C3CCCCC3)cc2)cc1`, the growth in the assay on NCI-H23 lung was -74% (active); in the assay on NCI-H226 lung, -62.4% (active); with NCI-H322M lung, 5.75% (active); with HOP-62 NSCLC it was -73.4% (active); in the assay with NCI-H460 lung it was -65.6% (active); with HOP-92 NSCLC, -88.9% (active). Besides, the growth with NCI-H522 lung is -67.6% (active); with A549/ATCC NSCLC it was -32.9% (active); in the assay on 786-0 renal, -84.2% (active); with COLO 205 colon it was -63% (active).
